Measured values as given in PubChem BioAssay AID1159580 (chemical genetic matrix, 2015).
The campaign covered roughly 5,500 compounds. About 2,000 (36%) were called active. Inconclusive results (about 18%) are left out. No stated cut-off is given here; in the data, active means normalized growth mostly below about 0.91 (no sharp cut-off); inconclusive means no clear call, values can overlap the other calls; inactive means mostly above about 0.92. The list shows a part of the results.

Assay: chemical genetic growth profiling, strain panel (AID 1159580);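 further: tested at 20 µM; growth read once vehicle control cultures reached saturation at 30 °C; 1 = growth at the plate median or of vehicle wells; lower values mean less growth of the strain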
Conditions: growth OD

Measured: normalized growth

NC(=O)c1ccc[n+]([C@@H]2O[C@H](COP(=O)([O-])OP(=O)(O)OC[C@H]3O[C@@H](n4cnc5c(N)ncnc54)[C@H](O)[C@@H]3O)[C@@H](O)[C@H]2O)c1
inactive: S. cerevisiae deletion strains, locus YJR075W, strain HOC1, active compounds read low 1.02 | S. cerevisiae deletion strains, locus YKL009W, strain mrt4, active compounds read low 0.975 | S. cerevisiae deletion strains, locus YKL068W, active compounds read low 0.987 | S. cerevisiae deletion strains, locus YKL085W, strain MDH1 (second series), active compounds read low 0.986 | S. cerevisiae deletion strains, locus YKL085W, strain MDH1, active compounds read low 0.986 | S. cerevisiae deletion strains, locus YKL160W, strain elf1, active compounds read low 1.06 | S. cerevisiae deletion strains, locus YKL190W, strain CNB1, active compounds read low 0.996 | S. cerevisiae deletion strains, locus YKR001C, strain vps1, active compounds read low 0.997 | S. cerevisiae deletion strains, locus YKR026C, strain gcn3, active compounds read low 1.02 | S. cerevisiae deletion strains, locus YKR091W, strain srl3, active compounds read low 1.02 | S. cerevisiae deletion strains, locus YLL001W, strain dnm1, active compounds read low 1.03 | S. cerevisiae deletion strains, locus YLL026W, active compounds read low 1.02 | S. cerevisiae deletion strains, locus YLL041C, strain sdh2, active compounds read low 1.04 | S. cerevisiae deletion strains, locus YLR027C, strain aat2, active compounds read low 1.03 | S. cerevisiae deletion strains, locus YLR039C, strain RIC1, active compounds read low 0.987 | S. cerevisiae deletion strains, locus YLR058C, strain SHM2, active compounds read low 0.977 | S. cerevisiae deletion strains, locus YLR102C, strain apc9, active compounds read low 0.989 | S. cerevisiae deletion strains, locus YLR113W, strain HOG1, active compounds read low 0.982 | S. cerevisiae deletion strains, locus YLR221C, strain rsa3, active compounds read low 1.04 | S. cerevisiae deletion strains, locus YLR258W, strain gsy2, active compounds read low 1.04 | S. cerevisiae deletion strains, locus YLR262C, strain YPT6 (second series), active compounds read low 1.05 | S. cerevisiae deletion strains, locus YLR262C, strain YPT6, active compounds read low 0.939 | S. cerevisiae deletion strains, locus YLR268W, strain sec22, active compounds read low 1.08 | S. cerevisiae deletion strains, locus YLR320W, strain mms22, active compounds read low 1.03 | S. cerevisiae deletion strains, locus YLR330W, strain CHS5, active compounds read low 0.982 | S. cerevisiae deletion strains, locus YLR342W, strain FKS1 (second series), active compounds read low 0.986 | S. cerevisiae deletion strains, locus YLR342W, strain FKS1, active compounds read low 1.02 | S. cerevisiae deletion strains, locus YLR357W, strain rsc2, active compounds read low 1.05 | S. cerevisiae deletion strains, locus YLR370C, strain arc18, active compounds read low 1.04 | S. cerevisiae deletion strains, locus YLR371W, strain rom2, active compounds read low 0.977 | S. cerevisiae deletion strains, locus YLR384C, strain iki3, active compounds read low 1.04 | S. cerevisiae deletion strains, locus YLR418C, strain cdc73, active compounds read low 1.02 | S. cerevisiae deletion strains, locus YML016C, strain PPZ1, active compounds read low 0.982 | S. cerevisiae deletion strains, locus YML032C, strain rad52, active compounds read low 1.01 | S. cerevisiae deletion strains, locus YML120C, strain ndi1, active compounds read low 1.04 | S. cerevisiae deletion strains, locus YML124C, strain tub3, active compounds read low 0.989 | S. cerevisiae deletion strains, locus YMR058W, strain fet3, active compounds read low 1.04 | S. cerevisiae deletion strains, locus YMR078C, strain ctf18, active compounds read low 0.986 | S. cerevisiae deletion strains, locus YMR125W, strain sto1, active compounds read low 1.06 | S. cerevisiae deletion strains, locus YMR129W, active compounds read low 1.02 | S. cerevisiae deletion strains, locus YMR205C, strain PFK2, active compounds read low 1.04 | S. cerevisiae deletion strains, locus YMR223W, strain ubp8, active compounds read low 0.974 | S. cerevisiae deletion strains, locus YMR231W, strain pep5, active compounds read low 1.04 | S. cerevisiae deletion strains, locus YMR263W, strain SAP30, active compounds read low 1 | S. cerevisiae deletion strains, locus YMR307W, strain GAS1, active compounds read low 0.992 | S. cerevisiae deletion strains, locus YNL067W, strain RPL9B, active compounds read low 1.01 | S. cerevisiae deletion strains, locus YNL071W, strain lat1, active compounds read low 1.03 | S. cerevisiae deletion strains, locus YNL128W, strain TEP1, active compounds read low 0.953 | S. cerevisiae deletion strains, locus YNL153C, strain GIM3, active compounds read low 1.02 | S. cerevisiae deletion strains, locus YNL183C, strain NPR1, active compounds read low 0.969 | S. cerevisiae deletion strains, locus YNL209W, strain ssb2, active compounds read low 1.04 | S. cerevisiae deletion strains, locus YNL233W, strain BNI4, active compounds read low 1.02 | S. cerevisiae deletion strains, locus YNL248C, strain rpa49, active compounds read low 1.07 | S. cerevisiae deletion strains, locus YNL250W, strain rad50, active compounds read low 0.985 | S. cerevisiae deletion strains, locus YNL271C, strain bni1, active compounds read low 0.994 | S. cerevisiae deletion strains, locus YNL298W, strain CLA4, active compounds read low 0.996 | S. cerevisiae deletion strains, locus YNL307C, strain MCK1, active compounds read low 1.01 | S. cerevisiae deletion strains, locus YNL322C, strain KRE1 (second series), active compounds read low 1.03 | S. cerevisiae deletion strains, locus YNL322C, strain KRE1, active compounds read low 0.983 | S. cerevisiae deletion strains, locus YNR049C, strain mso1, active compounds read low 1.02 | S. cerevisiae deletion strains, locus YNR052C, strain pop2, active compounds read low 0.995 | S. cerevisiae deletion strains, locus YOL006C, strain TOP1, active compounds read low 1.01 | S. cerevisiae deletion strains, locus YOL012C, strain htz1 0.903 | S. cerevisiae deletion strains, locus YOL147C, strain pex11, active compounds read low 0.994 | S. cerevisiae deletion strains, locus YOR001W, strain rrp6, active compounds read low 1.05 | S. cerevisiae deletion strains, locus YOR061W, strain CKA2, active compounds read low 0.969 | S. cerevisiae deletion strains, locus YOR069W, strain VPS5, active compounds read low 0.993 | S. cerevisiae deletion strains, locus YOR070C, strain gyp1, active compounds read low 1.02 | S. cerevisiae deletion strains, locus YOR080W, strain dia2, active compounds read low 1.02 | S. cerevisiae deletion strains, locus YOR083W, strain WHI5, active compounds read low 1.06 | S. cerevisiae deletion strains, locus YOR106W, strain vam3, active compounds read low 1.07 | S. cerevisiae deletion strains, locus YOR136W, strain idh2, active compounds read low 0.991 | S. cerevisiae deletion strains, locus YOR144C, strain elg1, active compounds read low 0.991 | S. cerevisiae deletion strains, locus YOR184W, strain ser1, active compounds read low 1 | S. cerevisiae deletion strains, locus YOR231W, strain MKK1, active compounds read low 0.999 | S. cerevisiae deletion strains, locus YOR265W, strain rbl2, active compounds read low 1.02 | S. cerevisiae deletion strains, locus YOR270C, strain vph1, active compounds read low 1.14 | S. cerevisiae deletion strains, locus YOR290C, strain snf2, active compounds read low 1.07 | S. cerevisiae deletion strains, locus YOR316C, strain cot1, active compounds read low 0.988 | S. cerevisiae deletion strains, locus YPL051W, strain arl3, active compounds read low 1.05 | S. cerevisiae deletion strains, locus YPL055C, strain LGE1, active compounds read low 0.997 | S. cerevisiae deletion strains, locus YPL078C, strain atp4, active compounds read low 1.08 | S. cerevisiae deletion strains, locus YPL106C, strain sse1, active compounds read low 1.04 | S. cerevisiae deletion strains, locus YPL240C, strain hsp82, active compounds read low 1.01 | S. cerevisiae deletion strains, locus YPL241C, strain CIN2, active compounds read low 0.984 | S. cerevisiae deletion strains, locus YPL256C, strain CLN2, active compounds read low 0.961 | S. cerevisiae deletion strains, locus YPR119W, strain clb2, active compounds read low 0.993 | S. cerevisiae deletion strains, locus YPR141C, strain kar3, active compounds read low 0.991 | S. cerevisiae deletion strains, locus YPR163C, strain tif3, active compounds read low 1 | S. cerevisiae deletion strains, locus YPR167C, strain met16, active compounds read low 0.998 | S. cerevisiae deletion strains, strain wtn01, active compounds read low 1.03 | S. cerevisiae strains, strain wild type, active compounds read low 0.993
